According to the supplement of paper PMC6555819:

These sequences were tested on VDR:RXRa (NR concentration 270 nM, RXRa partner concentration 90 nM) (assay: PBM binding z-score (relative to random genomic background probes); higher = stronger binding; sequences stand for … in GC…GCGATTGACAGCGTAGAATGAAGG).
Experimental: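 Protein-binding microarray (Agilent 4x180K custom design, double-stranded 60-nt probes: 5' GC cap, 34-nt variable region, 24-nt constant primer region; full probe sequence given). Purified or IVT nuclear receptor:RXRα heterodimers (3:1 NR:RXRα, mostly 270:90 nM) or homodimers were incubated for 1 h in PBS with 2% milk and no ligand, then detected with Alexa488 antibodies. Fluorescence from o1-orientation probes (~5 replicates averaged) was converted to z-scores against 500 random hg19 background probes. Variable regions are seed direct-repeat (DR0–DR5) sites, all their single-nucleotide variants and half-site ablations.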

Row | Sequence | PBM binding z-score
1 | CTCGAAAGGTCGGTTGGGGTGAGTATACGGATAA | 3.24
2 | GCTTGTAGATCAAGGTGAAGAAAGACTAAGCTAA | -0.394
3 | CTTGAAAGGTCGTGCTCAGGTGAGTATACCAAAC | 3.55
4 | GCGACTGGGGCATCTGCAGGTTACCATAACTTAA | -0.144
5 | TAGCCTAGGGCATGCGGGCCAGTATAGTGTCGGC | -0.814
6 | GCGACTGGGACAAAGCAGGTTACCATAAGGTTGG | -0.0797
7 | TCTTGGAGATCAACAGGAGGTTAAGAAAGATCGA | 0.539
8 | AGTCAAAGTTCATTTAGGTAACGTAAGATATGCT | 4.97
9 | CCAGACAGGTGAAATGTAACTCAGTCTGGTACGC | 0.0659
10 | ACTATTTGGTCAGCTGAGGTCACACACAATTCGG | 4.64
11 | CCTAGCAGGCCAATGTGGGTCACTCAAGGCTTGA | 1.02
12 | GATACAGGGTCAAGGCCCGAGTACGCGTATTGAT | 4.28
13 | CGTCCAAGGTCAGCAAGTCAGTGAAAGCGACGTG | 2.93
14 | TAGCCTAGATCATGCGGGCCAGTATAGTGTCGGC | -1.11
15 | CCGACTGGGGCAAGGTTACCGTAACGCACAGCCA | -0.0549
16 | TCATATAGGCAAAAGGTGAAAGTCGGTGTGGTAA | 1.05
17 | TATACAGGGTCAAAGGCCAGAATACGAATGTCGA | 4.62
18 | TTACCAAGGTGAGCTGAGGTCGTTGACCCAACTC | 3.96
19 | CGTCATAGTTCAAGGTAACGTAACAGAAAGCAGC | 1.3
20 | CGTCAAAGTTCAAGGTAACGTTACAGAAAGCAGC | 3.97

Row | Sequence | PBM binding z-score
21 | CCTTACGGGTCACGAGGTTATAGTACGACGAGCG | 5.35
22 | ATCTCTAGGTAATGATAGTTCAGTGAATGCAAAT | 0.849
23 | AGAACGAGGGCTATGAGTTGATAGCACGGGTGGC | 0.114
24 | TCTTGTAGATCAATAGAGGTTAAAAAAGTGCGCT | 1.94
25 | CGTCCCAGGTCAGAGAGGTCAGTGAATGCCGAGT | 6.8
26 | ATCTCTAGGTAACACGTTCAGTGAAAGAGAGGAC | 0.339
27 | ACAGACAGGTGAGTTAAGGTAACTCAGCTGGACG | -0.161
28 | CAGCCAAGGTCAGGGCCAGTATAGGAGGAACGTT | 2.4
29 | TCTAGTTGGTCACGCAGGTCACACACGACGGGTA | 4.01
30 | TCTGCTAGGTGAACGATGGTCAGCTAATCTGCTA | -0.621
31 | ACTATTAGTTGAGCCGAGGGCAACCGATAGGTTG | 0.613
32 | ACAGACAGGTGAGTGAAGGCAACTCAGCTGGACG | -0.535
33 | GCGACTGGCGCAAAGCAGGTTACCATAAGGTTGG | -0.716
34 | GCAGACAGGTGTAACGCAGGTAACTCAGGGTGGC | -0.647
35 | GTATCAAGGTGAATAGGTCGTTGATGAGTAGGCG | 1.1
36 | CAAACAAGGTCAAGGTCAAAGTCGGTTTGTGCCA | 6.23
37 | TTACCAAGGTGAGCTGAGTTCGTTGATCCAACTC | 4.86
38 | TCTATTAGTTGATTAGGGCAAGCGAAACAGCGGA | 0.402
39 | ACCAGCAGGCCAAGTTTGGGTCACTCAAACAAAG | 0.61
40 | ATATGTACGTTACATCCGGGTCATTCAGGCTATG | 3.54
